For some of these results: Measured potencies and affinities stand elsewhere.
Experiments:
Set-up in all cases: scale not given: direction of the effect not stated beside the values
[1] = target: Protein translocase subunit SecA (Escherichia coli (strain K12)) (UniProt P10408); assay: Assay to Identify E. coli SecA ATPase Inhibitors; format: functional; details: 30 µM
[2] = target: T1, Ubiquitin-activating enzyme e1, putative (Leishmania donovani (strain BPK282A1)) (UniProt E9BSI1); assay: Leishmania donovani Ubiquitin Activating Enzyme (LdE1); format: functional; details: 30 µM
T1 sequence (whole entry): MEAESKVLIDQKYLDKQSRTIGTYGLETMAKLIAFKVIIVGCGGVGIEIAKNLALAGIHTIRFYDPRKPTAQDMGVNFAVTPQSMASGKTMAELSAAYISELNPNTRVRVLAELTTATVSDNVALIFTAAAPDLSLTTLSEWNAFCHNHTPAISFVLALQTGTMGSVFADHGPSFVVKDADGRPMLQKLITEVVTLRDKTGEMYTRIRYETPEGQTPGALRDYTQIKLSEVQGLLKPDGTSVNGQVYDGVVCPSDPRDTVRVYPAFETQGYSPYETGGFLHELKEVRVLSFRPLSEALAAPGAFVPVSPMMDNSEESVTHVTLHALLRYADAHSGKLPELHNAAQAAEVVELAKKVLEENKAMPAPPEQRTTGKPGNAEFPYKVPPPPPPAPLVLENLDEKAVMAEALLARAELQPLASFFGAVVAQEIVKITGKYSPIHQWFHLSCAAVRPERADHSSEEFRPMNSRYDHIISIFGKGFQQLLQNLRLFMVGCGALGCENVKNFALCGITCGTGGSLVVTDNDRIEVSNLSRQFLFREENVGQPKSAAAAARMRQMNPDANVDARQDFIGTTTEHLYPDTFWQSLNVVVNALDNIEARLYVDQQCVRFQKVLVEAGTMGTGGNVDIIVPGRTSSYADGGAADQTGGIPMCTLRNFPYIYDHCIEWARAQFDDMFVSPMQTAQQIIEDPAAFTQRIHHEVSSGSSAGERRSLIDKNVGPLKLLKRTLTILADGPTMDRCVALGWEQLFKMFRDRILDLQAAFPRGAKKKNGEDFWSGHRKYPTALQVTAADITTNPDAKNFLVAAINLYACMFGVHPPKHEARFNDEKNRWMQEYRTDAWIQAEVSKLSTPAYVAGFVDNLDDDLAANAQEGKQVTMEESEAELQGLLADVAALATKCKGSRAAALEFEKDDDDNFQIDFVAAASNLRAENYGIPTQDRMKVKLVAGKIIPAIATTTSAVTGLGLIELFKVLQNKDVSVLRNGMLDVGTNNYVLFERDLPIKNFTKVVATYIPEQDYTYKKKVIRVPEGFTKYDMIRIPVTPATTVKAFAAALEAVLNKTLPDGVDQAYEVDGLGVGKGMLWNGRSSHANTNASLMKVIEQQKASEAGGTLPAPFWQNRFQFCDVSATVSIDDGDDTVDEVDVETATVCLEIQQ

[3] = target: AMP-activated protein kinase, AMPK (Homo sapiens) (UniProt P54646+O43741+P54619+Q9UGJ0+Q9Y478+Q13131+Q9UGI9); assay: AMP-dependent Kinase enzyme assay. An in vitro enzyme assay that detects ADP turnover that is directly proportional to AMPK activity. This uses naive AMPK that is activated during the assay with MK-8722; format: functional; details: 30 µM
[4] = target: Sialic acid-binding Ig-like lectin 9 (Homo sapiens) (UniProt Q9Y336); assay: Hs-Siglec9 ALPHAscreen SOP 20170721; details: 10 µM
Sialic acid-binding Ig-like lectin 9 (Homo sapiens), sequence (Q9Y336 whole entry): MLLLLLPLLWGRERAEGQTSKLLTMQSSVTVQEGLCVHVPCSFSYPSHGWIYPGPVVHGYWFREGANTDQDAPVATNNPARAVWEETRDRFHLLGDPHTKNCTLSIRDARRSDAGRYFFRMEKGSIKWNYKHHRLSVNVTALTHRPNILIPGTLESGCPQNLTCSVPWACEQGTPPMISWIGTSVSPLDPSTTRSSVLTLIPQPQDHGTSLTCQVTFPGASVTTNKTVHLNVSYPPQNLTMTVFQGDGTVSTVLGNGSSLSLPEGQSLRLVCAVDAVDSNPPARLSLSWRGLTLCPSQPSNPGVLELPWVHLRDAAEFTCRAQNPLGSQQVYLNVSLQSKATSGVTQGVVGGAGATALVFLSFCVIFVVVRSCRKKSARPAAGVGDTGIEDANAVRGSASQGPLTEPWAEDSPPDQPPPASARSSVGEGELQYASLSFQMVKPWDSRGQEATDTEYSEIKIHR

Trypanosoma cruzi = assay: Trypanosoma cruzi phosphomannomutase and mannose-1-phosphate guanylyltransferase assay; format: functional; details: 10 µM
[5] = target: T2, Arginase-2, mitochondrial (Homo sapiens) (UniProt P78540); assay: in vitro enzyme assay to detect the production of urea directly proportional to the activity of Arginase II; format: functional; details: 33.3 µM; note: in the data most compounds retested in dose-response had high values
T2 sequence (whole entry): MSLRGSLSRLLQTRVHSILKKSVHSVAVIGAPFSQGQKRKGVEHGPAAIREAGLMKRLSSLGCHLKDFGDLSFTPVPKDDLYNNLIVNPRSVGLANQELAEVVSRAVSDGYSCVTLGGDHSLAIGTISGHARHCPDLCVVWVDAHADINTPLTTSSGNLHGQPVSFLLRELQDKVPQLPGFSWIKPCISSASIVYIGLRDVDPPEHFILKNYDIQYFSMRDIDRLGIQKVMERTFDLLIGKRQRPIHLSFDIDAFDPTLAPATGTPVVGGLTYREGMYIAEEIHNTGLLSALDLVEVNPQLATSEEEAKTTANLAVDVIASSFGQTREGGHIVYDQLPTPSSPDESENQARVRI

[6] = target: T3, Proteasome subunit beta (Trypanosoma cruzi) (UniProt O96673); assay: Trypanosoma cruzi proteasome chymotrypsin-like activity (TcProtChymo) assay.; note: in the data most compounds retested in dose-response had high values; format: functional; details: 9.37 µM
T3 sequence (whole entry): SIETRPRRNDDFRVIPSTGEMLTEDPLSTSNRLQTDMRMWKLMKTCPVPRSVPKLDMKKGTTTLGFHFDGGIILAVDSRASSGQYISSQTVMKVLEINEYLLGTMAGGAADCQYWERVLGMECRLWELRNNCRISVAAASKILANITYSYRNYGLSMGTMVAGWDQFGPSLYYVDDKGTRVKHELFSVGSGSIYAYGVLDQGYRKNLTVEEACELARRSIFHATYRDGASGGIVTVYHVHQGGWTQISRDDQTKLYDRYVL

Homo sapiens = organism: Homo sapiens; assay: To identify inhibition of the IFN signalling (Jak-Stat) pathway via expression of an eGFP reporter gene under the control of an IFN-stimulated response element (ISRE) containing MxA promoter.; format: functional; details: 30 µM
[7] = target: T4, Tyrosyl-tRNA synthetase, putative (Trypanosoma cruzi (strain CL Brener)) (UniProt Q4DSP6); assay: Trypanosoma cruzi tyrosyl tRNA synthetase (TcYRS) _High Tyrosine SOP; format: functional; details: 30 µM; note: in the data most compounds retested in dose-response had high values
T4 sequence (whole entry): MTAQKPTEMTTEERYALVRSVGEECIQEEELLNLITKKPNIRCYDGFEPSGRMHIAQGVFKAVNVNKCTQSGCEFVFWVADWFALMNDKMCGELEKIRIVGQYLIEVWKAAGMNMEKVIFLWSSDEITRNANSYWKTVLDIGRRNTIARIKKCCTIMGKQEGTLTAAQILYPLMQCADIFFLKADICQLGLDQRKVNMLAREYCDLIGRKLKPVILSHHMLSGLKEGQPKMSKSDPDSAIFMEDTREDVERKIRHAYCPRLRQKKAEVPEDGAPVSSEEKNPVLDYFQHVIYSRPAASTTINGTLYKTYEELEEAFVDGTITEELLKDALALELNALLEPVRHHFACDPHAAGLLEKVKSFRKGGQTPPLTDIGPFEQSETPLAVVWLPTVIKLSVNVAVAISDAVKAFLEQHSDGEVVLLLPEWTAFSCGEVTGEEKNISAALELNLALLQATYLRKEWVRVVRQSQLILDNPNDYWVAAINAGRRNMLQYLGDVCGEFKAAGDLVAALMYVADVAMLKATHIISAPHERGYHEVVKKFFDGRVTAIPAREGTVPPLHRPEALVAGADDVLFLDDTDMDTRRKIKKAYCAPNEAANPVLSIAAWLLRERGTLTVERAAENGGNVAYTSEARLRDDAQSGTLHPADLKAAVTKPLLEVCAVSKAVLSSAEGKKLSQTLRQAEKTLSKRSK

[8] = target: T4, Tyrosyl-tRNA synthetase, putative (Trypanosoma cruzi (strain CL Brener)); assay: Trypanosoma cruzi tyrosyl tRNA synthetase (TcYRS) SOP; format: functional; details: 30 µM
[9] = target: Chromo domain-containing protein 1 (Saccharomyces cerevisiae (strain ATCC 204508 / S288c) (Baker's yeast)) (UniProt P32657); assay: ScCHD-1 Enzyme Inhibition Assay; format: functional; details: 30 µM; note: in the data most compounds retested in dose-response had high values
Chromo domain-containing protein 1 (Saccharomyces cerevisiae (strain ATCC 204508 / S288c) (Baker's yeast)), sequence (P32657 whole entry, the tested form may be a part): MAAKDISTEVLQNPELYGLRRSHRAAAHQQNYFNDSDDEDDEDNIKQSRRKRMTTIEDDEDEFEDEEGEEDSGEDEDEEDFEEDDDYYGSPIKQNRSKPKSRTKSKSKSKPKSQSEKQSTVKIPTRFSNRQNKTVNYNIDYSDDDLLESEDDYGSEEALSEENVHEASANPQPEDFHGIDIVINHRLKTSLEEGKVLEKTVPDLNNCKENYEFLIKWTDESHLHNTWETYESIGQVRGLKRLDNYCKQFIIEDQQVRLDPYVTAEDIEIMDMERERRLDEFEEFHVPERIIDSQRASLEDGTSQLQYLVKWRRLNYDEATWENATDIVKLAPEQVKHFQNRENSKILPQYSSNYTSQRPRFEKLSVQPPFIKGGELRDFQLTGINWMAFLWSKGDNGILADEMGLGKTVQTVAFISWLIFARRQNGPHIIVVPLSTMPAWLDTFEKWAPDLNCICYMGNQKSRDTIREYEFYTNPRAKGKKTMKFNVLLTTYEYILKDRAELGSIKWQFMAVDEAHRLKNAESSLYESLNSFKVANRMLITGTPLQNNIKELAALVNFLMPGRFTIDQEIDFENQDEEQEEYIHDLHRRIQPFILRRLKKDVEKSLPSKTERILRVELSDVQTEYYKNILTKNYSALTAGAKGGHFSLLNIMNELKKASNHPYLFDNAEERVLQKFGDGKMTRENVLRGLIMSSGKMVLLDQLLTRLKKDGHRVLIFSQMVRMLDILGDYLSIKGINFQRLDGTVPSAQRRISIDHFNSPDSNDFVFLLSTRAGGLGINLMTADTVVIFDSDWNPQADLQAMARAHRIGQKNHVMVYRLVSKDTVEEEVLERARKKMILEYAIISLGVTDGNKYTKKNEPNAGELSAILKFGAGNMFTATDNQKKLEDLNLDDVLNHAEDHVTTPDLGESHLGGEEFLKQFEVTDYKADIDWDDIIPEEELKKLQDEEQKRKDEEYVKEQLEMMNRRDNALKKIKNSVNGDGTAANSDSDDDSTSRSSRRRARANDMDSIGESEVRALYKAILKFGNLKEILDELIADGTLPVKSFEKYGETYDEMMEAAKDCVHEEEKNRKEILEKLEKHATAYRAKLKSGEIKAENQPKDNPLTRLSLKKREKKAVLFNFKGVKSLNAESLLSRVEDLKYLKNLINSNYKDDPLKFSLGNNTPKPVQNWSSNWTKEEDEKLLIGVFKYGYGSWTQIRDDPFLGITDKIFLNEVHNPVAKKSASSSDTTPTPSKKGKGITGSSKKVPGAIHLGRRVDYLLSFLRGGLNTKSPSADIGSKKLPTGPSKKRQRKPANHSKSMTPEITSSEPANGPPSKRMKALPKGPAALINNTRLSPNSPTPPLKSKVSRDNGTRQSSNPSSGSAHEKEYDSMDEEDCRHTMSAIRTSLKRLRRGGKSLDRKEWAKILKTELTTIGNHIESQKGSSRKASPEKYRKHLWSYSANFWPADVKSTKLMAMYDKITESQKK

Protein translocase subunit SecA (Escherichia coli (strain K12)), sequence (P10408 whole entry): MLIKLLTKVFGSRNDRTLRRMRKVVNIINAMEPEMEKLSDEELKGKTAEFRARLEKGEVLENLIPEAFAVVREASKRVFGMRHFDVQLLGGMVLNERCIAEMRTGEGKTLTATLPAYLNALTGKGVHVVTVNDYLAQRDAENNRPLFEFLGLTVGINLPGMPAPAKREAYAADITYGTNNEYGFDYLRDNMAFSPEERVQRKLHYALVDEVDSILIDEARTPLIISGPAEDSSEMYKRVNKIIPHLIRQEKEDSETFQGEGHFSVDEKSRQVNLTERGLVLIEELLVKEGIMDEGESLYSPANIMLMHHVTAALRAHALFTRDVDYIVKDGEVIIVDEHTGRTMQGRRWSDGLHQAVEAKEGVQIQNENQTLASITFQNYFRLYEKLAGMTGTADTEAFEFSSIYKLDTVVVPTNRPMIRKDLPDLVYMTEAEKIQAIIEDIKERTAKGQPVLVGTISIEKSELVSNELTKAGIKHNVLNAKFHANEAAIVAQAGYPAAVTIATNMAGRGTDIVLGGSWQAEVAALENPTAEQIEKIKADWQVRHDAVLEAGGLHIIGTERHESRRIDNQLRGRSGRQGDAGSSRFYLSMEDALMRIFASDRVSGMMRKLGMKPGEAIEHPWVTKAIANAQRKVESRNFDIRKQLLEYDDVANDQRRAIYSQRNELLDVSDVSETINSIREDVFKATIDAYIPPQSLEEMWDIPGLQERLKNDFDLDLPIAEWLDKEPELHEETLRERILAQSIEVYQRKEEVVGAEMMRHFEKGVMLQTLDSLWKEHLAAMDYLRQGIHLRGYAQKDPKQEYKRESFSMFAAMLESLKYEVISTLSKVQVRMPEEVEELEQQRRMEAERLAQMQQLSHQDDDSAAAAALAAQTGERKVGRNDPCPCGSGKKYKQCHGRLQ

Row | SMILES | Percent Effect [1] | Percent Effect [2] | Percent Effect [3] | Percent Effect [4] | Percent Effect (Trypanosoma cruzi) | Percent Effect [5] | Percent Effect [6] | Percent Effect (Homo sapiens) | Percent Effect [7] | Percent Effect [8] | Percent Effect [9]
1 | Cc1ccc(CC(=O)N2Cc3nccn3CC(CN(C)C)C2)cc1 (stereo unspecified) | 2.93% | 11% | -4.31% | 9.23% | 0.198% | 5.59% | 15.3% | 20.1% | 8.33% | 16.1% | -2.84%
2 | CCc1csc(C2CCCN(C(=O)c3cnn(CC)c3)C2)n1 (stereo unspecified) | -1.78% | -2.63% | 68.6% | -1.18% | -1.46% | 3.55% | 6.04% | 6.86% | 3.19% | -2.6% | -7.82%
3 | COc1ccc2c(c1)CN(Cc1nc3ccsc3c(=O)[nH]1)CC2 | -2.79% | -5.06% | -0.628% | 14.2% | -1.79% | 1.9% | 2.05% | 24.5% | 3.45% | 1.27% | 21.3%
4 | Cc1ccc(NC(=O)c2cc(S(=O)(=O)N3CCCCC3)c[nH]2)cc1F | -2.47% | 5.2% | 59.4% | -11.2% | -5.03% | 5.81% | 6.61% | 4.38% | 5.29% | -21.8% | -9.19%
5 | CCCNCc1cc2c(C)cc(C)cc2n2c(=O)n(C)nc12 | -5.13% | 4.05% | 11% | 0.45% | 4.94% | 9.05% | 5.62% | 16.2% | 4.3% | 3.9% | -20%
6 | O=C(CSC1=NS(=O)(=O)c2cc(F)ccc2N1)Nc1cccc(Cl)c1 | -1.88% | -39% | 1.02% | -0.207% | 2.86% | -0.645% | 21.1% | 26.7% | -10.6% | -8.97% | -11.3%
7 | CN(Cc1ccc(Cl)c(Cl)c1)C(=O)CNC(N)=O | -3.49% | 10.5% | 9.37% | -5.68% | 3.6% | -13% | 17.4% | 2.07% | 4.25% | 15.6% | -1.83%
8 | CSc1nccn1-c1cccc(C(=O)NCc2nnc(C)n2C)c1 | -3.63% | 13.2% | -0.262% | 12.6% | 4.01% | 1.08% | 3.98% | 15.6% | 6.4% | 23.5% | -2.71%
9 | O=C(c1cccc(NCCO)c1)N1CCOCC1 | 0.755% | 13% | -9.18% | 2.34% | -2.46% | -5.52% | 19.3% | 28.8% | 2.15% | 11.1% | -2.11%
10 | COC(=O)c1cccn1C1CCN(C(=O)c2cc(C)ccc2O)CC1 | -8.92% | 18.2% | 3.73% | -0.853% | -7.12% | 0.712% | 6.25% | 38.3% | 2.91% | 9.76% | -5.74%
11 | Cc1csc(N2CCN(Cc3cnc(C)s3)CC2C)n1 (stereo unspecified) | -4.06% | 5.48% | 3.55% | -0.927% | 2.94% | 1.36% | 11.2% | 52.1% | 5.38% | 17.5% | -2.04%

— ChEMBL document CHEMBL3988442, “University of Dundee, Small-Polar-MMV Screening Library” (2021)
